# Test results: PubChem BioAssay (NCATS)
# Results filed as inconclusive are left out. Where a call stands in place of a potency, no number is given. Values without a mark were called inactive. Active and inactive are the calls of the source. The call rests on the fitted dose curve.
# Test: Cytotoxicity counterscreen for inhibitors of SARS-CoV-2 cell entry (AID 1645845); further: nearly all actives have a fitted effect of over 50% in size
# Conditions: cell viability (SARS-CoV-2 entry assay cells); series mostly up to 57.1 µM; activity change, negative = cytotoxicity: at the top concentration
# Procedure, shortened: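 48 h compound treatment (after 1 h preincubation), HEK293-ACE2 cells, 37 C/5% CO2; ATP luminescence endpoint; normalized to cell wells and media blanks.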
# Potency means the concentration at half of the fitted maximal effect.
SMILES,"activity change, negative = cytotoxicity [%]",Potency,outcome
NC(=O)c1ccc(N(C(N)=O)c2c(F)cccc2F)nc1-c1ccc(F)cc1F,4.12,–,–
C[C@@H]1CCN(C(=O)CC#N)C[C@@H]1N(C)c1ncnc2[nH]ccc12,–,inactive,–
Fc1cc(-c2cccc3ncc(-c4cnn(C5CCNCC5)c4)nc23)cc(F)c1CN1CCOCC1,–,31.6 µM (active),–
OCCn1cc(-c2cnc3nnn(Cc4ccc5ncccc5c4)c3n2)cn1,–,–,inactive
Nc1ccccc1NC(=O)c1ccc(CNC(=O)OCc2cccnc2)cc1,-28,–,–
CCC(C)(Oc1ccc(C2(c3ccc(OC(C)(CC)C(=O)O)cc3)CCCCC2)cc1)C(=O)O (centres undefined),–,inactive,–
CC(=O)N[C@@H](Cc1ccc(O)cc1)C(=O)O,-5.49,–,–
COc1ccc(-c2c(-c3ccc(O)cc3O)n[nH]c2C)cc1,-14.1,–,–
COc1c(N2CCNC(C)C2)c(F)cc2c(=O)c(C(=O)O)cn(C3CC3)c12 (centres undefined),–,inactive,–
O=C(O)CCC1CCC(c2cc(F)ccc2F)(S(=O)(=O)c2ccc(Cl)cc2)CC1 (centres undefined),-13.2,–,–
CC(=O)OCCN1C(=O)c2c(C)nc3ccc(S(=O)(=O)N4CCOCC4)cc3c2C1=O,4.26,–,–
NCCCC(N)(C(=O)O)C(F)F (centres undefined),–,inactive,–
CC(C)[C@H](CO)Nc1nc(Nc2ccc(C(=O)O)c(Cl)c2)c2ncn(C(C)C)c2n1,-11,–,–
Nc1nc2c(ncn2CCC(CO)CO)c(=O)[nH]1,–,–,inactive
C[C@@H]1CN(c2c(F)c(N)c3c(=O)c(C(=O)O)cn(C4CC4)c3c2F)C[C@H](C)N1,–,inactive,–
CC(C)(Sc1ccc(CCN(CCCCC2CCCCC2)C(=O)NC2CCCCC2)cc1)C(=O)O,1.76,–,–
COc1c(Cl)cc2c([nH]c3cnccc32)c1NC(=O)c1cccnc1C,-5.81,–,–
CN[C@@H](C)C(=O)N[C@H]1CCCC[C@H]2CC[C@@H](C(=O)N[C@@H](c3ccccc3)c3cn(CCCCc4ccc(CCCCn5cc([C@@H](NC(=O)[C@@H]6CC[C@@H]7CCCC[C@H](NC(=O)[C@H](C)NC)C(=O)N76)c6ccccc6)nn5)cc4)nn3)N2C1=O,-9.37,–,–
CN(C)CC/C=C1/c2ccccc2COc2ccc(CC(=O)O)cc21,–,inactive,–
C[C@@H](Oc1cc(-c2cnn(C3CCNCC3)c2)cnc1N)c1c(Cl)ccc(F)c1Cl,–,25.1 µM (active),–

SMILES,"activity change, negative = cytotoxicity [%]",Potency,outcome
CCCCCCCCCCCCCC(=O)OC(C)C,–,–,inactive
COc1cc2c(cc1OC)CC(=O)N(CCCN(C)C[C@H]1Cc3cc(OC)c(OC)cc31)CC2,–,inactive,–
CNCc1ccc(-c2[nH]c3cc(F)cc4c3c2CCNC4=O)cc1,–,inactive,–
C1Cc2[nH]nc(-c3nn[nH]n3)c2C1,–,–,inactive
O=C(Nc1ccccc1-c1cn2c(CN3CCNCC3)csc2n1)c1cnc2ccccc2n1,–,7.08 µM (active),–
Cc1ccccc1N=Nc1ccc(N=Nc2c(O)ccc3ccccc23)c(C)c1,–,–,inactive
Fc1ccc(Cl)cc1-c1nc(Nc2ccncc2)c2nccnc2n1,–,–,inactive
COC(=O)c1ccc2c(C(=Nc3ccc(N(C)C(=O)CN4CCN(C)CC4)cc3)c3ccccc3)c(O)[nH]c2c1,–,–,inactive
Cc1ccc(C(=O)Nc2ccc(CN3CCN(C)CC3)c(C(F)(F)F)c2)cc1C#Cc1cnc2cccnn12,–,31.6 µM (active),–
CC(C)(C(=O)NCC(F)(F)C(F)(F)F)C(=O)N[C@@H]1C(=O)Nc2ccccc2-c2ccccc21,4.79,–,–
CC(C)CCCC(C)CCCC(C)CCCCC(C)CCCC(C)CCCC(C)C (centres undefined),–,–,inactive
Cc1ccnc(NS(=O)(=O)c2ccc(NC(=O)Nc3ccc(S(=O)(=O)Nc4nccc(C)n4)cc3)cc2)n1,–,–,inactive
CC[C@H](Nc1ncnc2nc[nH]c12)c1nc2cccc(F)c2c(=O)n1-c1ccccc1,–,inactive,–
CC(C)C[C@H](NC(=O)[C@@H](O)[C@H](N)Cc1ccccc1)C(=O)O,–,inactive,–
CS(=O)(=O)Nc1ccc([N+](=O)[O-])cc1Oc1ccccc1,–,inactive,–
CCOC(=O)C(C)Oc1cccc2c(=O)n(CC(=O)Nc3ccc4c(c3)OCCO4)ccc12 (centres undefined),–,–,inactive
Nc1nc(-c2nn(Cc3ccccc3F)c3ncccc23)nc(N)c1N1CCOCC1,–,–,inactive [at 27.1 µM]
c1ccc(-c2nn3c(c2-c2ccnc4cc(OCCN5CCOCC5)ccc24)CCC3)nc1,-6.53,–,–
C=C1C(=CC=C2CCC[C@]3(C)[C@@H]([C@H](C)C=C[C@H](C)C(C)C)CC[C@@H]23)C[C@@H](O)C[C@@H]1O,0.845,–,–
